High-throughput results deposited in PubChem by Sanford-Burnham Center for Chemical Genomics.
CYP2C19 act: human CYP2C19 activators, primary screen, biochemical, luminescence | recombinant CYP2C19, luciferin-H EGE luminescence; hits give high values; 0 = fully inhibited enzyme, 1 = untreated enzyme | Cytochrome P450 2C19 (Homo sapiens), P33261 | activation factor at 5 µM | 96,000 tested, under 10 active;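 active = activation factor of at least 2 at 5 µM in the primary screen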;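 also: 0 = wells with 2.5 mM tranylcypromine and 1 = vehicle-only wells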
CYP2C9 activ: human CYP2C9 activators, primary screen, biochemical, luminescence; activation factor at 5 µM; Cytochrome P450 2C9 (Homo sapiens), P11712; recombinant CYP2C9, luciferin-H conversion; hits give high values; factor 1 = untreated enzyme, 0 = blocked; AID 1024, 2008; 96,000 compounds, 1.4% hits;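 active = activation factor of 2 or more for CYP2C9 at a 5 µM dose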;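 also: 0 = sulfaphenazole-blocked wells and 1 = vehicle-only wells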
Target sequence (P11712 whole entry, looked up): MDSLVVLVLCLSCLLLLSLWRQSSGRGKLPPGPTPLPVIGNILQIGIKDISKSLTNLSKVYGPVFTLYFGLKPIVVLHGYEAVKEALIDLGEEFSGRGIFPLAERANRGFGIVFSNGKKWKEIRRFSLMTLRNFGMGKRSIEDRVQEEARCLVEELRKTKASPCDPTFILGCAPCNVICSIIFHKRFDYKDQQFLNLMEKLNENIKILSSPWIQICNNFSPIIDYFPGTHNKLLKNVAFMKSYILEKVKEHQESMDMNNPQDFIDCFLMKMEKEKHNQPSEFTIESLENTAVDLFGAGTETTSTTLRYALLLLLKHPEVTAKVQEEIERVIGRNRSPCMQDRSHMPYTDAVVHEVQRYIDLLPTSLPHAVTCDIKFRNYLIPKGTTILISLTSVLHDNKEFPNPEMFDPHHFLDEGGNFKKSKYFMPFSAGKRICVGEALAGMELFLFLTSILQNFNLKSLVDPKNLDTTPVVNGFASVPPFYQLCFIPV
CYP2C19 inh: blockers of cytochrome P450 2C19 activity – biochemical, luminescence, ADME assay, primary screen. P33261. CYP2C19 Supersomes, luciferin-H EGE luminescence, 30 min. inhibition, % at 5 µM. 96,000 compounds, 21% hits. AID 778, 2007;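 active = CYP2C19 inhibition above a set limit at 5 µM in the primary screen, cut at about 50% in these data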;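 also: plate controls were negative control wells for no effect and 2.5 mM tranylcypromine positive control for full effect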
CYP2C9 inh: blockers of cytochrome P450 2C9 activity – biochemical, luminescence, ADME assay, primary screen; inhibition, % at 5 µM; CYP2C9 Supersomes, luciferin-H conversion; 96,000 compounds, 20% hits; P11712;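 active = blocking of liver enzyme CYP2C9 beyond about 50% at 5 µM, limit read from the data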
* hit, by the source's call. Most compounds without a hit are left out; they make up all but 31% or so of the library.

SMILES | CYP2C19 act | CYP2C9 activ | CYP2C19 inh | CYP2C9 inh
CCCCNC(=S)NNC(=O)c1ccoc1C | 0.6 | 1 | 35.4 | 3.2
Cc1onc(-c2ccccc2)c1C(=O)Nc1nc(-c2cc(F)ccc2F)cs1 | 1.1 | 1.1 | -11.4 | -14.4
CCCCN1CC(O)=C(c2nc3ccccc3[nH]2)C1=N | 0.3 | 0.5 | 70.7* | 52.0*
Cc1[nH]nc2c1C(c1ccccc1F)NC2=O (stereo not drawn) | 1 | 1.1 | -1.1 | -6.2
CCn1c(-c2cccnc2Cl)nc2ccccc21 | 0.7 | 1.9 | 31.5 | -92.8
CCN=c1sc2ccccc2n1CC(O)COc1ccccc1 (stereo not drawn) | 0 | 0.1 | 98.8* | 92.8*
COC(=O)C1=C(C)N(C2CCCCC2)C(=O)C1 | 0.4 | 1 | 55.4* | 1.0
COc1cc(S(=O)(=O)N(Cc2cccs2)CC2CCCO2)ccc1-n1cnnn1 (stereo not drawn) | 0.5 | 0.7 | 47.4 | 31.3
O=C(c1ccccc1Cl)N1CCN(c2ccccn2)CC1 | 0.2 | 0.2 | 81.7* | 77.5*
CCOC(=O)C1=C(C)NC(C)=C(C(=O)OCC)C1c1sccc1C | 0.4 | 0.1 | 56.1* | 90.3*
Cc1nn(Cc2ccc(F)cc2)c(C)c1NC(=O)c1noc2c1CCCCC2 | 0.4 | 0.2 | 55.7* | 76.8*
CCN(CC)C(=O)CN(c1ccc(C)cc1)S(=O)(=O)c1ccc(SC)cc1 | 0.8 | 0.7 | 20.7 | 31.4
CCOC(=O)CC(NC(=O)c1cccs1)c1ccc(OCC)cc1 (stereo not drawn) | 0.5 | 0.3 | 51.8* | 65.4*
Cc1ccc(CNC(=O)Cc2cccs2)cc1 | 0.1 | 1 | 89.9* | -4.3
CCCCn1nc2cc(C(=O)NC3CCc4ccccc43)ccc2c1OCC (stereo not drawn) | 0.8 | 0.4 | 17.7 | 55.6*
CCOc1ccccc1-n1c(SCC(N)=O)nnc1-c1ccccc1 | 0.6 | 0.7 | 35.9 | 27.3
CCOc1ccc2nc(NS(C)(=O)=O)sc2c1 | 1 | 0.7 | -0.9 | 28.9
C=CCn1c(SCC(=O)OC)nc2sc3c(c2c1=O)CCN(C)C3 | 0.4 | 0.8 | 59.8* | 23.2
O=C(CCl)Nc1cccn2ncnc12 | 1.1 | 1.3 | -5.5 | -32.7
CC(C(=O)N1CCN(C=O)CC1)N1C(=O)c2ccccc2C1=O (stereo not drawn) | 1.1 | 1.2 | -14.5 | -15.1
COc1cccc(C(=O)CSc2nnc(CNS(C)(=O)=O)n2-c2ccc(C)cc2)c1 | 0.7 | 0.6 | 32.7 | 38.6
Cc1ccc2cc(C#N)c(SCC(=O)NCc3ccco3)nc2c1 | 0.9 | 0.2 | 11.0 | 75.1*
COc1ccc(C2N(c3ccc(F)cc3)C(=O)C3CCCN32)cc1 (stereo not drawn) | 0.5 | 0.6 | 48.7 | 41.7
CCN(Cc1nc2cc(OC)c(OC)cc2c(=O)[nH]1)C(=O)c1ccc(S(=O)(=O)N(C)C)cc1 | 0.7 | 0.5 | 30.1 | 54.2*
N#Cc1cccc(-n2nnnc2-c2ccc3c(c2)OCO3)c1 | 0 | 0.8 | 96.7* | 22.3
SMILES | CYP2C19 act | CYP2C9 activ | CYP2C19 inh | CYP2C9 inh
C[n+]1cc[nH]c1SCC(=O)c1ccccc1 | 0.3 | 1.1 | 71.9* | -9.4
CCOc1ccc2nc(-c3ccccc3)nc(SCC(=O)Nc3ncc(C)s3)c2c1 | 1 | 1 | -2.6 | 4.4
COc1ccc(-c2cc(C(=O)OC3CCOC3=O)c3ccccc3n2)cc1OC (stereo not drawn) | 0.4 | 0.2 | 55.0* | 76.9*
O=C(NNS(=O)(=O)c1ccccc1)c1cnn(-c2ccccc2)c1-n1cccc1 | 0.8 | 0.5 | 24.5 | 47.4
CC(=O)NCCN1C(=O)C2C3c4ccccc4C(c4ccccc43)C2C1=O (stereo not drawn) | 0.6 | 1 | 43.2 | 1.8
O=C(O)CCc1nn2cnc3sc4c(c3c2nc1=O)CCCC4 | 1 | 1.2 | 0.3 | -21.1
COc1cc(/C=C/C(=O)NNc2c(F)c(F)cc(F)c2F)ccc1OC(F)F | 0.3 | 0.9 | 72.8* | 8.2
COc1ccccc1C(=O)NCCc1nc2ccccc2[nH]1 | 0.1 | 0.4 | 87.5* | 58.0*
c1ccc2c(-c3nnc(SCc4cn5ccccc5n4)o3)c[nH]c2c1 | 0.3 | 0.4 | 66.7* | 60.7*
C=CCSc1nc2c(c(=O)[nH]c(=O)n2C)n1CC | 1.1 | 1.2 | -14.4 | -24.0
CCN1CCN(C(=O)c2ccc3c(=O)n(Cc4ccccc4OC)c(=S)[nH]c3c2)CC1 | 0.8 | 0.8 | 16.1 | 23.0
Cc1cccc(N2CCN(C(=O)n3ccnc3)CC2)c1C | 0 | 0.1 | 99.9* | 85.6*
CCOc1ccc(Br)cc1/C=N/O | 0.9 | 1 | 8.5 | 2.7
CC(C)CCNC(=O)NC(=O)CSc1nnc(COc2ccccc2Cl)o1 | 0.5 | 0.5 | 49.6 | 53.2*
Cc1cc2ccccc2n1CCNC(=O)c1ccc(S(=O)(=O)N2CCCCC2)cc1 | 0.7 | 0.1 | 33.8 | 90.1*
Nc1nnc(SCC(=O)Nc2cc(C(F)(F)F)ccc2N2CCOCC2)s1 | 0.2 | 0.2 | 77.5* | 77.0*
O=C(O)CCNc1ccc2c(c1)OCCO2 | 1 | 1 | 2.4 | 0.2
CC(C)Nc1nc(Oc2cccc(Cl)c2Cl)cc(C(F)(F)F)n1 | 0.3 | 0.7 | 71.4* | 29.7
COc1cccc(C2C3=C(CCCC3=O)Nc3nc(-c4cc(OC)c(OC)c(OC)c4)nn32)c1 (stereo not drawn) | 0.4 | 0.5 | 62.0* | 49.6
COc1ccc2[nH]c(=O)c(CN(CCO)S(=O)(=O)c3ccc4c(c3)OCCO4)cc2c1 | 0.2 | 0.5 | 75.3* | 47.8
CC(C)COC(=S)Nc1ccccc1 | 0.2 | 0.8 | 77.8* | 23.2
CCOC(=O)CC(=O)CSc1nc2sc(C)cc2c(=O)n1Cc1ccco1 | 0.9 | 0.6 | 12.0 | 43.2
Cc1cc(C(=O)COC(=O)C2=NNC(=O)CC2)c(C)n1-c1ccccc1 | 0.5 | 0.7 | 50.1* | 31.7
CC1Cc2nc(SCC(=O)NC3CCCCC3)n(C)c(=O)c2S1 (stereo not drawn) | 0.8 | 0.9 | 23.3 | 13.7
Cc1cc(C)nc(NS(=O)(=O)c2ccc(NS(=O)(=O)c3ccccc3)cc2)n1 | 0.9 | 0.7 | 10.6 | 26.0
SMILES | CYP2C19 act | CYP2C9 activ | CYP2C19 inh | CYP2C9 inh
CC(=O)C(CC(=O)N1CCCc2ccccc21)C(=O)Nc1ccc(F)cc1 (stereo not drawn) | 0.3 | 0.7 | 71.3* | 33.0
c1ccc(-c2noc(-c3ccco3)n2)nc1 | 0.2 | 0.6 | 77.4* | 36.3
Cc1ccc(C(=O)NN2CCOCC2)cc1 | 1 | 0.6 | 4.7 | 41.1
COc1ccc(CCNC2CC(=O)N(CCc3ccc(OC)c(OC)c3)C2=O)cc1 (stereo not drawn) | 0.8 | 1 | 21.0 | 4.3
COc1ccc(S(=O)(=O)N2CCSC2c2ccccc2)cc1 (stereo not drawn) | 0 | 1.6 | 99.4* | -61.6
CC1CCCN(c2oc(-c3cccc4ccccc34)nc2C#N)C1 (stereo not drawn) | 1 | 0.8 | 1.6 | 21.3
